Tau fibril FP: tau fibrillization inhibition (FP) | P10636 | AID 1468 | K18 P301L tau heparin fibrillization, Alexa594 FP, 6 h | 280,000 compounds, 0.39% hits | Potency, µM (highest dose often 57.7 µM), for inactives: at the top dose activity, negative = inhibition, usual class: inhibitors; further: potency means the concentration at half of the fitted maximal effect; nearly all actives have a fitted effect of over 55% in size
Target sequence (P10636 561-689 P618L limits assumed): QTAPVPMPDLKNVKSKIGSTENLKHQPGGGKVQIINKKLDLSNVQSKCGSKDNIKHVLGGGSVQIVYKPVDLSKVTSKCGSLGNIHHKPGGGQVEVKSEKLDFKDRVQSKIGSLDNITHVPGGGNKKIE
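Read-out: fluorescence polarization of Alexa 594-labeled tau (0.24 uM), 555 nm excitation, 632 nm emission. Mixtures held 15 uM unlabeled K18 P301L, compound and 20 uM heparin, pH 7 acetate buffer, incubated 6 hr at 37 C.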
FBPA coupling cs: inhibits coupling enzyme system, counter-screen for aldolase hits; coupling enzyme system counterscreen, AmpLite Red fluorescence; activity change, negative = inhibition, % at 58.2 µM, hits read low; 290,000 compounds, 0.67% hits; AID 2472; in the data active means activity change below about -30%
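Final compound at 57.5 uM, incubated 10 min at RT with coupling enzyme reagent (glyceraldehyde-3-phosphate), then 20 min with substrate and AmpLite Red detection. Fluorescence read at 525/598 nm; tests interference with the coupling assay, not aldolase inhibition.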
Tau fluor counter: counter-screen for tau fibril formation inhibitors. AID 1463. tau K18 P301L Alexa594 fluorescence, heparin fibrillization. 280,000 compounds, 0.93% hits. Potency, µM (series often up to 57.7 µM), without a hit: at the top dose activity change, negative = decrease; further: potency means the concentration at half of the fitted maximal effect; nearly all actives have a fitted effect of over 55% in size
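Human K18 P301L tau (15 uM unlabeled plus 0.24 uM Alexa 594-labeled, final) in 100 mM sodium acetate pH 7 was mixed with compound and 20 uM heparin and incubated 6 hr at 37 C.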
Tau ThT inhib: inhibitors of human tau fibril formation, thioflavin T binding; Potency, µM (highest dose often 57.4 µM), inactives show at the highest dose activity, negative = inhibition, hits mostly inhibitors; P10636; AID 1460; 270,000 compounds, 2.1% hits; recombinant tau K18 P301L (four-repeat tau fragment), heparin-induced fibrillization, ThT fluorescence; further: potency means the concentration at half of the fitted maximal effect; nearly all actives have a fitted effect of over 55% in size
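Aggregation was driven by heparin (20 uM final) acting on recombinant tau […] bearing P301L in 100 mM sodium acetate pH 7; fibrils were detected with Thioflavin T.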
USP1 inh: USP1/UAF1 (human) deubiquitinase inhibition. recombinant USP1/UAF1, Ub-Rhodamine cleavage fluorescence. Potency, µM (series often up to 57.1 µM), without a hit: top-dose activity change, negative = inhibition, actives largely listed as inhibitors. 390,000 compounds, 0.23% hits. AID 743255; further: potency means the concentration at half of the fitted maximal effect; nearly all actives have a fitted effect of over 60% in size
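Step one: compound is pinned into 1nM USP1/UAF1 in HEPES pH 7.8 buffer with TCEP. Step two: 15 min room-temperature incubation. Step three: Ub-Rho (150nM final) starts cleavage, tracked by fluorescence over six one-minute reads.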
Numbers without * were called inactive; ! = not confirmed by another sample; [ ] = another dose, or the depositor's remark. Hits are enriched below; roughly 2.3% of the tested compounds scored in any of these assays. Unless noted, the call rests on the fitted dose curve; in most records, active means well fitted curve in the direction sought with a large enough effect; inconclusive means small, poorly fitted or top-dose-only effect, or another doubt; inactive means no such curve, though single readings can be large; an effect the other way counts as inactive or inconclusive. On the % scale 0 is the no-effect control and ±100 the full control effect.

For Cc1cc(O)c(C(C)C)cc1NC(=O)Nc1ccc([N+](=O)[O-])cc1 the results were USP1 inh -16%.
COc1cccc(NC(=O)Cn2c(=O)n(Cc3ccc(C(=O)NCc4ccc5c(c4)OCO5)cc3)c(=O)c3ccccc32)c1 was read as Tau fibril FP 25µM*, Tau fluor counter inconclusive, Tau ThT inhib -1% and USP1 inh -25%.
CC1CCN(S(=O)(=O)c2ccc3c4c2CC(=O)N4CC(C)S3)CC1 (stereo not drawn) was read as FBPA coupling cs -33* and USP1 inh -12%.
Screening CC(C)CCn1c(Oc2ccccc2F)nc2c1c(=O)n(C)c(=O)n2C returned Tau fibril FP inconclusive, Tau fluor counter -12%, Tau ThT inhib -4% and USP1 inh inconclusive.
`NC(=S)N/N=C/c1coc2cc(Br)ccc2c1=O` gave Tau fibril FP -12%, FBPA coupling cs 0, Tau fluor counter inconclusive, Tau ThT inhib 16µM* and USP1 inh -8%.
For O=c1c(N=Nc2ccc(O)cc2)c(-c2ccccc2)[nH]n1-c1ccc([N+](=O)[O-])cc1 the results were Tau fibril FP -6%, FBPA coupling cs 0, Tau fluor counter inconclusive, Tau ThT inhib inconclusive and USP1 inh -14%.
`N#C/C(=C\c1ccc(-c2ccccc2[N+](=O)[O-])o1)C(=O)Nc1nc(-c2cccs2)cs1` gave Tau fibril FP 0%, FBPA coupling cs -6, Tau fluor counter inconclusive, Tau ThT inhib 2.8µM* and USP1 inh -8%.
`CN(C)c1nc(=NCc2ccco2)ss1` gave Tau fibril FP 14µM*, FBPA coupling cs -56*, Tau fluor counter -13%, Tau ThT inhib 8.9µM* and USP1 inh -26%.
`O=C(NCCO)c1ccc(Oc2ccc(C(F)(F)F)cc2[N+](=O)[O-])cc1` gave Tau fibril FP 7%[2.34 µM], FBPA coupling cs -4, Tau fluor counter -5%, Tau ThT inhib -4% and USP1 inh -18%.
Oc1ccc(/C=N/N2CCN(C3c4ccccc4-c4ccccc43)CC2)c(O)c1 was read as Tau fibril FP inconclusive, FBPA coupling cs 16, Tau fluor counter 13µM*[quencher], Tau ThT inhib -18% and USP1 inh inconclusive.
Screening CNc1ccc(/C=C(\CCC(=O)O)c2nc3ccccc3s2)cc1[N+](=O)[O-] returned Tau fibril FP -16%, FBPA coupling cs 1, Tau fluor counter inconclusive, Tau ThT inhib 3.2µM* and USP1 inh -13%.
For CCOc1ccc(N2C(=O)/C(=C\c3ccc(OC)c(O)c3)S(=O)(=O)C2c2cccc([N+](=O)[O-])c2)cc1 (stereo not drawn) the results were Tau fibril FP 12%, FBPA coupling cs -3, Tau fluor counter -16%, Tau ThT inhib -2% and USP1 inh -16%.
Cc1c(NC(=S)N/N=C/c2ccc(N(C)C)cc2)c(=O)n(-c2ccccc2)n1C was read as Tau fibril FP -5%, FBPA coupling cs 3, Tau fluor counter 6%, Tau ThT inhib -13% and USP1 inh -7%.
COc1ccc(NC(=S)Nc2nc(CC(=O)Nc3ccccc3OC)cs2)cc1 was read as Tau fibril FP -8%, FBPA coupling cs -1, Tau fluor counter 13µM*[quencher], Tau ThT inhib -17% and USP1 inh -18%.
For Cc1ccc(C2Nc3ccccc3-c3nc4ccccc4n32)o1 (stereo not drawn) the results were Tau fibril FP inconclusive, FBPA coupling cs -1, Tau fluor counter 32µM*[quencher], Tau ThT inhib inconclusive and USP1 inh -1%.
CCc1cc(C(=O)N=Nc2c(O)[nH]c3ccc([N+](=O)[O-])cc23)c2ccccc2n1 was read as Tau fibril FP 20%, FBPA coupling cs 3, Tau fluor counter inconclusive, Tau ThT inhib 16µM* and USP1 inh -1%.
Nc1ccc2nc(-c3ccc(Cl)cc3)[nH]c2c1 was read as Tau fibril FP 7%, FBPA coupling cs -6, Tau fluor counter 25µM*[quencher], Tau ThT inhib 14µM* and USP1 inh inconclusive.
CNc1nc(C)c([N+](=O)[O-])c(Nc2ccc(OC)cc2)n1 was read as FBPA coupling cs 1 and USP1 inh -14%.
Screening COC(=O)CCc1sc(Nc2ccccc2)nc1-c1ccc(OC)cc1 returned Tau fibril FP 13%, FBPA coupling cs 0, Tau fluor counter 16µM*[quencher], Tau ThT inhib inconclusive and USP1 inh -7%.
`CC(=O)c1ccc(N2CCN(C(=O)CCCCn3c(=O)[nH]c4ccsc4c3=O)CC2)cc1` gave Tau fibril FP -5%, Tau fluor counter -18%, Tau ThT inhib inconclusive and USP1 inh inconclusive.
`CCOC(=O)c1c(C)n(C)c2cc(Br)c(O)c(O)c12` gave Tau fibril FP -10%, FBPA coupling cs -5, Tau fluor counter -23%, Tau ThT inhib inconclusive and USP1 inh -27%.
Screening O=C(CN1C(=O)c2cccc3cccc1c23)Nc1cccc(F)c1 returned Tau fibril FP inconclusive, Tau fluor counter -8%, Tau ThT inhib 8% and USP1 inh -4%.
Screening Clc1cccc(-c2ccc(C=Nc3ccc(N4CCOCC4)cc3)o2)c1Cl returned Tau fibril FP -24%, FBPA coupling cs -16, Tau fluor counter inconclusive, Tau ThT inhib 13µM* and USP1 inh inconclusive.
`COc1ccc(-c2cn(-c3ccc(C)cc3)c(S(=O)(=O)CC(=O)Nc3ccc(F)cc3)n2)cc1` gave Tau fibril FP inconclusive, Tau fluor counter inconclusive, Tau ThT inhib -10% and USP1 inh -21%.
`Oc1ccccc1-c1cc(-c2ccccc2Cl)[nH]n1` gave Tau fibril FP inconclusive, FBPA coupling cs 0, Tau fluor counter 14µM*[quencher], Tau ThT inhib -5% and USP1 inh -6%.
For CCC(C)N=C1SCC(C)(/C=N/O)S1 (stereo not drawn) the results were Tau fibril FP -10%, FBPA coupling cs -2, Tau fluor counter -11%, Tau ThT inhib inconclusive and USP1 inh -5%.
`O=C(CN1C(=O)/C(=C/c2cccc(Br)c2)SC1=S)Nc1cccnc1` gave Tau fibril FP inconclusive, FBPA coupling cs 0, Tau fluor counter 8.9µM*[quencher], Tau ThT inhib inconclusive and USP1 inh -11%.
`COc1ccc(C2CC(=O)N3CN(c4ccc(C)c(Cl)c4)CSC3=C2C#N)cc1` (stereo not drawn) gave Tau fibril FP inconclusive, FBPA coupling cs -36*, Tau fluor counter -17%, Tau ThT inhib 32µM* and USP1 inh -21%.
Screening COc1cc(-c2cccs2)cc(=O)c2c(C)oc(C)c12 returned Tau fibril FP inconclusive, FBPA coupling cs -8, Tau fluor counter -19%, Tau ThT inhib 25µM* and USP1 inh inconclusive.
`Cc1ccc(NC(=O)Cn2c(=O)n(Cc3nc(-c4ccccc4)no3)c(=O)c3cc4c(cc32)OCO4)cc1F` gave Tau fibril FP inconclusive, Tau fluor counter -17%, Tau ThT inhib 19% and USP1 inh -20%.
Screening Oc1[nH]c2ccccc2c1N=Nc1ccccc1 returned Tau fibril FP -5%, FBPA coupling cs 0, Tau fluor counter inconclusive, Tau ThT inhib inconclusive and USP1 inh 28µM*.
CCC(=O)Nc1ccccc1-c1nc2ccccc2n(CC(=O)c2ccc(Br)cc2)c1=O was read as Tau fibril FP -2%, Tau fluor counter -5%, Tau ThT inhib -7% and USP1 inh -2%.
